Experimental data reported in the OligoGym collection.

Each sequence was assayed against KCNK12 (assay: pooled miR-30 sensor sort-seq; sequence = guide strand). Conditions: shRNA.
Note: reference of the scale not given here.

| Sequence | sensor-assay potency score (higher = more potent) |
| --- | --- |
| TCGTTGAGGTGCGAACGGCGGC | -1.1 |
| TTGACGCACACGCTGCGCGGGT | -0.763 |
| TTGATGAGGATGGAGATGACGT | -0.352 |
| AAGAGGTTGAAGAACAGGATGG | -0.732 |
| TTGTTCATGATGCCCAGCGCGC | -1.54 |
| TCGAGCGCCGAGAAGACTGTGG | -0.801 |
| TTCTGCAGCAGCGCCAGCGACA | -1.81 |
| AGTAAATGCAGCACACGCCGAG | -1.04 |
| TTGAGCACCTGCTTGATGAGGA | 0.236 |
| TACATGGCCGAGGCGCAGCAGG | -1.41 |
| TTGAAGAACAGGATGGTCCCAG | 0.312 |
| TTGAGGTGCGAACGGCGGCAGC | -1.57 |

What follows are sequences tested against KCNK6 in the same assay as above. Conditions: shRNA.

| Sequence | sensor-assay potency score (higher = more potent) |
| --- | --- |
| TTGTGTACCCATAGCCCACGGT | -0.627 |
| TAGTCGGTGTGGGAGCTGGCAG | -1.57 |
| TTGCTGGTGCGACTCCGGCTGG | -1.34 |
| TAAAGCAGAAGTAGAAGGCATC | -0.372 |
| TGGAGGTCGGACACGTGGCGGA | -1.12 |
| AAGGCATCCAAGAAGCTCCAGG | -0.209 |
| TTAGCAAGCACGACCCGCCCCA | -0.345 |
| TCCTCATCCGCATTGAAACTGG | -1.46 |
| TAGACTGTGACCAGCACCTTGT | -0.385 |
| TCATCCGCATTGAAACTGGCAG | -0.75 |
